# Reference: the supplement of paper PMC4466140
# Tests used:
# Assay in all cases: SPOT peptide array binding signal intensity (averaged, normalized) (arbitrary units (background-subtracted, floor 0; scale differs between SH3 domains)); higher = stronger binding of the SH3 domain to the peptide
# [1] = target: ScBbc1
# Experimental: (§1)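 GST-tagged SH3 domains from S. cerevisiae (Sc), A. gossypii (Ag), C. albicans (Ca) and S. pombe (Sp) were incubated at 10 ug/ml overnight at 4 C on cellulose SPOT membranes carrying 292 synthetic 15-mer peptides mined from the S. cerevisiae proteome (cysteines replaced by serines). Binding was detected with anti-GST antibody, HRP secondary and chemiluminescence, quantified with Genespotter, and reported as normalized spot intensities averaged over biological replicates.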
# [2] = target: ScBem1-D1
# Experimental: as §1
# [3] = target: ScBzz1-D1
# Experimental: as §1
# [4] = target: ScBzz1-D2
# Experimental: as §1
# [5] = target: ScCyk3
# Experimental: as §1
# [6] = target: ScFus1
# Experimental: as §1
# [7] = target: ScHof1
# Experimental: as §1
# [8] = target: ScHse1
# Experimental: as §1
# [9] = target: ScLsb1
# Experimental: as §1
# [10] = target: ScLsb2
# Experimental: as §1
# [11] = target: ScLsb3
# Experimental: as §1
# [12] = target: ScLsb4
# Experimental: as §1
# [13] = target: ScMyo3
# Experimental: as §1
# [14] = target: ScMyo5
# Experimental: as §1
# [15] = target: ScNbp2
# Experimental: as §1
# [16] = target: ScPex13
# Experimental: as §1
# [17] = target: ScRvs167
# Experimental: as §1
# [18] = target: ScSho1
# Experimental: as §1
# [19] = target: ScSla1-D1-D2
# Experimental: as §1
# [20] = target: ScSla1-D3
# Experimental: as §1
# [21] = target: SpAbp1-D1
# Experimental: as §1
# [22] = target: SpBbc1
# Experimental: as §1
# [23] = target: SpBzz1-D1
# Experimental: as §1
# [24] = target: SpBzz1-D2
# Experimental: as §1
# [25] = target: SpCyk3
# Experimental: as §1
# [26] = target: SpHof1
# Experimental: as §1
# [27] = target: SpHof1-2
# Experimental: as §1
# [28] = target: SpHof1-3
# Experimental: as §1
# [29] = target: SpHse1
# Experimental: as §1
# [30] = target: SpLsb1
# Experimental: as §1
# [31] = target: SpLsb4
# Experimental: as §1
# [32] = target: SpMyo1
# Experimental: as §1
# [33] = target: SpNbp2
# Experimental: as §1
# [34] = target: SpPex13
# Experimental: as §1
# [35] = target: SpRvs167
# Experimental: as §1
# [36] = target: SpSla1-D1-D2
# Experimental: as §1
# [37] = target: SpSla1-D3
# Experimental: as §1
binder,measurement,setting,value
LASNSPPVYPKRIRH,SPOT peptide array binding signal intensity,[1],16.8
same,SPOT peptide array binding signal intensity,[2],≤ 0
same,SPOT peptide array binding signal intensity,[3],≤ 0
same,SPOT peptide array binding signal intensity,[4],19
same,SPOT peptide array binding signal intensity,[5],1
same,SPOT peptide array binding signal intensity,[6],≤ 0
same,SPOT peptide array binding signal intensity,[7],0.75
same,SPOT peptide array binding signal intensity,[8],≤ 0
same,SPOT peptide array binding signal intensity,[9],46.5
same,SPOT peptide array binding signal intensity,[10],10
same,SPOT peptide array binding signal intensity,[11],1560
same,SPOT peptide array binding signal intensity,[12],45.5
same,SPOT peptide array binding signal intensity,[13],≤ 0
same,SPOT peptide array binding signal intensity,[14],≤ 0
same,SPOT peptide array binding signal intensity,[15],≤ 0
same,SPOT peptide array binding signal intensity,[16],56.5
same,SPOT peptide array binding signal intensity,[17],7.67
same,SPOT peptide array binding signal intensity,[18],27.5
same,SPOT peptide array binding signal intensity,[19],11
same,SPOT peptide array binding signal intensity,[20],≤ 0
same,SPOT peptide array binding signal intensity,[21],18.5
same,SPOT peptide array binding signal intensity,[22],≤ 0
same,SPOT peptide array binding signal intensity,[23],248
same,SPOT peptide array binding signal intensity,[24],≤ 0
same,SPOT peptide array binding signal intensity,[25],≤ 0
same,SPOT peptide array binding signal intensity,[26],1.5
same,SPOT peptide array binding signal intensity,[27],1
same,SPOT peptide array binding signal intensity,[28],2.75
same,SPOT peptide array binding signal intensity,[29],≤ 0
same,SPOT peptide array binding signal intensity,[30],257
same,SPOT peptide array binding signal intensity,[31],1810
same,SPOT peptide array binding signal intensity,[32],≤ 0
same,SPOT peptide array binding signal intensity,[33],0.5
same,SPOT peptide array binding signal intensity,[34],≤ 0
same,SPOT peptide array binding signal intensity,[35],3.5
same,SPOT peptide array binding signal intensity,[36],≤ 0
same,SPOT peptide array binding signal intensity,[37],≤ 0
